± gives the standard deviation of the averaged measurements.

The values that follow come from the supplement of paper PMC6522484.

The test system of assay [1] is DLD1. Kind of assay: cell viability (CellTiter-Glo) relative to plate median (fraction of plate median); higher = more viable cells. The settings on record: 5 µM; treatment time 24 h; reporter: 7TFP. An outline of the steps: (§1)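 Per-well firefly luciferase or CellTiterGlo luminescence, normalised to the plate median, is what is reported. It was measured in colorectal cancer cells with stable lentiviral TCF/Wnt firefly luciferase reporters after a 24 h treatment with library compounds at a final 5 µM. The mean of two independent replicates is given.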

The subject of assay [2] is HCT116. The assay is described as above. The settings on record: 5 µM; treatment time 24 h; reporter: TCF4/Wnt. An outline of the steps: as §1
Assay [3] deals with SW480. Described as above. The settings on record: 5 µM; treatment time 24 h; reporter: 7TFP. An outline of the steps: as §1
The subject of assay [4] is DLD1. As to the kind of experiment: TCF/Wnt firefly luciferase reporter signal relative to plate median (fraction of plate median); higher = higher Wnt reporter signal. The settings on record: 5 µM; treatment time 24 h; reporter: 7TFP. An outline of the steps: as §1
In general terms: A reporter such as luciferase makes a cellular process visible.

In assay [5] the test system is SW480. The description is as above. The settings on record: 5 µM; treatment time 24 h; reporter: 7TFP. An outline of the steps:
as §1

In the case of `O=C(OCC(O)CO)c1ccccc1Nc1ccnc2cc(Cl)ccc12` (stereo not given), the cell viability in assay [1] came out at 0.984 ± 0.037; in assay [2], 1.015 ± 0.0071; in assay [3], 1.02 ± 0.021. Moreover, the “TCF/Wnt firefly luciferase reporter signal” value in assay [4] was 0.954 ± 0.15; in assay [5], 0.922 ± 0.044.

Consider `COc1ccc(-c2oc3cc(O[C@@H]4O[C@H](CO)[C@@H](O)[C@H](O)[C@H]4O)c(OC)c(O)c3c(=O)c2OC)cc1O`, for which the values for the cell viability in assay [1], in assay [2] and in assay [3] were 1.05 ± 0.057, 1.19 ± 0.17 and 1, respectively. Moreover, the “TCF/Wnt firefly luciferase reporter signal” value in assay [4] stood at 1.05 ± 0.035; in assay [5], 1.02 ± 0.11.

`Cc1ccc(N(CC2=NCCN2)c2cccc(O)c2)cc1`: the cell viability in assay [1] was 1.01 ± 0.042; in assay [2], 0.992 ± 0.2; in assay [3], 1.02 ± 0.014. Also, the “TCF/Wnt firefly luciferase reporter signal” value in assay [4] was 0.92 ± 0.039; in assay [5], 0.94 ± 0.044.

As for `N=C(N)NCCCCN`, the cell viability worked out at 1 ± 0.054 in assay [1], 1.15 ± 0.014 in assay [2] and 1.02 ± 0.058 in assay [3]. Moreover, the “TCF/Wnt firefly luciferase reporter signal” value in assay [4] stood at 1.02 ± 0.04; in assay [5] it was 1.09 ± 0.071.

As to `C[C@@H]1CC[C@@]2(OC1)O[C@H]1C[C@H]3[C@@H]4CC[C@@H]5C[C@@H](O)CC[C@]5(C)[C@H]4CC[C@]3(C)[C@H]1[C@@H]2C`, the cell viability in assay [1] was determined as 0.993 ± 0.038; in assay [2] it was 1.09 ± 0.05; in assay [3] it was 1.01 ± 0.05. Moreover, the “TCF/Wnt firefly luciferase reporter signal” value amounted to 0.956 ± 0.09 in assay [4] and 1.04 ± 0.071 in assay [5].

`COc1ccc2c(c1)[C@@]1(C)CC[C@@H](O)C[C@@H]1CC2` [12-METHOXY-4,4-BISNOR-5alpha-8,11,13-PODOCARPATRIEN-3-OL]: the cell viability came out at 1.02 ± 0.014 in assay [1], 1.1 ± 0.13 in assay [2] and 0.984 ± 0.037 in assay [3]. Besides, the “TCF/Wnt firefly luciferase reporter signal” value in assay [4] came out at 1.03 ± 0.11; in assay [5], 0.937 ± 0.021.

For `CN(C)CCCN1c2ccccc2CCc2ccccc21`, the cell viability in assay [1] came to 1.05 ± 0.1; in assay [2], 0.989 ± 0.1; in assay [3], 1.015 ± 0.0071. For the same compound, the “TCF/Wnt firefly luciferase reporter signal” value came out at 0.881 ± 0.012 in assay [4] and 0.913 ± 0.024 in assay [5].

`C=C1C2CCC3(C)C(c4ccoc4)OC(=O)CC13OC1CC(=O)C(C)(C)C(CC(=O)OC)C12C` (stereo not given): the cell viability in assay [1] was 0.97 ± 0.012; in assay [2], 0.934 ± 0.0099; in assay [3], 0.925 ± 0.044. The “TCF/Wnt firefly luciferase reporter signal” value in assay [4] came to 1.04 ± 0.12; in assay [5], 1.09 ± 0.13.

Turning to `CC[C@H](C)C(=O)O[C@H]1C[C@@H](C)C=C2C=C[C@H](C)[C@H](CC[C@@H]3C[C@@H](O)CC(=O)O3)[C@H]21` [Mevinolin, Lovastatin], the cell viability in assay [1] came to 0.966 ± 0.1; in assay [2], 0.931 ± 0.048; in assay [3], 0.942 ± 0.017. The “TCF/Wnt firefly luciferase reporter signal” value is 0.836 ± 0.26 in assay [4] and 0.943 ± 0.029 in assay [5].

As to `CC(C)=CCC[C@](C)(O)C1CC=C(C)CC1` (stereo not given in full), the cell viability was determined as 1.04 ± 0.063 in assay [1], 0.973 ± 0.081 in assay [2] and 1.1 ± 0.085 in assay [3]. Also, the entries for the “TCF/Wnt firefly luciferase reporter signal” value in assay [4] and in assay [5] were 1.03 ± 0.014 and 0.996 ± 0.076, respectively.
